Screening results: PubChem BioAssay, Sanford-Burnham Center for Chemical Genomics
ER stress death = ER stress cell death inhibition | CSM14.1 thapsigargin ER stress survival, ATP luminescence | relative survival (cellular ATP), % at 15 µg/mL (by protocol) | hit rate 0.33% among 48,000 | AID 1010;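 active = survival measured by cellular ATP above 50% at 15 µg/ml in the first screen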;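 also: cell death triggered by about 15 µM thapsigargin; ATP read 24 h after thapsigargin was added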
Each line names hits and unclear results; the compound was inactive in the other large screens. Shown is part of a subset that was picked to be rich in hits.

COc1cc(OC)c(OC)cc1CN1CCN(C(=O)c2ccc(-c3ccccc3)cc2)CC1	none
O=C(Nc1ccccc1O)c1cccc2c(Br)cccc12	none
CC(C)(C)C1CCc2c(sc(NC(=O)c3ccncc3)c2C(N)=O)C1 (configuration not stated)	none
COc1ccc(NC(=O)CN(c2ccc(C)c(Cl)c2)S(C)(=O)=O)cc1	none
Cc1ccc(C(=O)N2CCN(Cc3ccccc3)CC2)cc1	none
Cc1ccc(Cl)cc1N1CCN(C(=O)C2C3CCC(C3)C2C(=O)O)CC1 (configuration not stated)	none
Cc1ccc(-c2csc(NC(=O)C3CCCCC3C(=O)O)n2)c(C)c1 (configuration not stated)	none
O=C(CSCC(=O)Nc1ccccc1)NCc1ccco1	none
CCN1C(=O)/C(=C\c2ccc(-c3ccc([N+](=O)[O-])cc3)o2)SC1=S	none
Cc1ccccc1C(=O)NNC(=O)C(C)C	none
O=C(c1ccc([N+](=O)[O-])cc1)N1CCN(Cc2cccc(Cl)c2)CC1	none
COc1cc2c(cc1OC)C(CC(=O)Nc1ccc(C)cc1C)=NC(C)(C)C2	ER stress death 53
CCc1ccccc1NC(=O)c1c(NC(=O)Cc2ccccc2)sc(-c2ccccc2)c1C	none
Cc1ccc(C(=O)Nc2ncccn2)o1	none
C=CCOc1c(Cl)cc(/C=C2/C(=O)NN(c3ccc(F)cc3)C2=O)cc1OC	none
c1ccc2c(N3CCCCC3)c3ccccc3nc2c1	none
COc1ccc(N2C(=O)C(Cl)=C(Nc3ccccc3F)C2=O)cc1	none
COc1ccc(C(=O)N2CCN(Cc3cc(OC)c(OC)c(OC)c3)CC2)cc1OC	none
FC(F)C(F)(F)c1nc2ccccc2[nH]1	none
O=C(COc1ccccc1[N+](=O)[O-])Nc1ccc(Cl)c(-c2nc3ccccc3s2)c1	none
O=C(CSc1nsc(SCC(=O)Nc2ccc(F)cc2)n1)Nc1ccc(F)cc1	none
O=C1CCCC2=C1C(c1cccnc1)Nc1ccc(C(=O)c3ccccc3)cc1N2 (configuration not stated)	none
CCOC(=O)/C(=C/C=C/N(C1CCCCC1)C1CCCCC1)C(C)=O	ER stress death 50.5
COc1ccc(CCN2C(=O)CSC2c2ccc(Cl)cc2Cl)cc1OC (configuration not stated)	none
COc1ccccc1/C=C/C(=O)c1ccc(Br)cc1	none
O=C(c1ccc(-c2ccccc2)cc1)N1CCN(Cc2ccc(Cl)cc2)CC1	ER stress death 98.3
O=C(Nc1ncccn1)c1ccc([N+](=O)[O-])o1	ER stress death 65.0
O=C(c1ccccc1)N1CCN(Cc2cccc(Oc3ccccc3)c2)CC1	ER stress death 59.0
O=C(O)c1ccccc1-c1ccccc1C(=O)N1CCCCC1	none
O=C(C(c1ccccc1)c1ccccc1)N1CCN(C2CCN(Cc3ccccc3)CC2)CC1	none
CCN1C(=O)c2cccc3c(NC(=O)c4ccc(C(=O)c5ccccc5)cc4)ccc1c23	none
CCOc1ccccc1CN(CCc1ccc2c(c1)OCO2)Cc1cc(OC)ccc1OC	none
CCCCOc1ccc(C(=O)Nc2ccc(S(=O)(=O)Nc3nccc(C)n3)cc2)cc1	none
CC(C)(C)C1CCc2c(sc3ncn(N)c(=N)c23)C1 (configuration not stated)	none
